# Values joined by “and” are separate entries in the source; they are usually repeats but may differ in a detail not shown here. Equal values may be shown once. Inconclusive results are not listed. Entries that show only a call come without a potency. Active and inactive are the calls of the source. Unless noted, calls come from the whole dose curve.
# Biological target: Glucocorticoid receptor (Homo sapiens) (UniProt P04150)
# Assay: GR-EFC Redistribution (AID 451); note: potency is the fitted concentration of half-maximal effect
# Conditions: CHO-K1 GR-EFC translocation, beta-gal luminescence, 2 h
# How it was run: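 CHO-K1 cells stably expressing nuclear-localized β-gal enzyme acceptor and GR fused C-terminally to the enzyme donor fragment; ligand-driven nuclear translocation restores β-gal by complementation. Compounds titrated up to 46 uM final, 2 h at 37 °C; luminescence read.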
# Sequence of Glucocorticoid receptor (Homo sapiens) (P04150 whole entry, looked up): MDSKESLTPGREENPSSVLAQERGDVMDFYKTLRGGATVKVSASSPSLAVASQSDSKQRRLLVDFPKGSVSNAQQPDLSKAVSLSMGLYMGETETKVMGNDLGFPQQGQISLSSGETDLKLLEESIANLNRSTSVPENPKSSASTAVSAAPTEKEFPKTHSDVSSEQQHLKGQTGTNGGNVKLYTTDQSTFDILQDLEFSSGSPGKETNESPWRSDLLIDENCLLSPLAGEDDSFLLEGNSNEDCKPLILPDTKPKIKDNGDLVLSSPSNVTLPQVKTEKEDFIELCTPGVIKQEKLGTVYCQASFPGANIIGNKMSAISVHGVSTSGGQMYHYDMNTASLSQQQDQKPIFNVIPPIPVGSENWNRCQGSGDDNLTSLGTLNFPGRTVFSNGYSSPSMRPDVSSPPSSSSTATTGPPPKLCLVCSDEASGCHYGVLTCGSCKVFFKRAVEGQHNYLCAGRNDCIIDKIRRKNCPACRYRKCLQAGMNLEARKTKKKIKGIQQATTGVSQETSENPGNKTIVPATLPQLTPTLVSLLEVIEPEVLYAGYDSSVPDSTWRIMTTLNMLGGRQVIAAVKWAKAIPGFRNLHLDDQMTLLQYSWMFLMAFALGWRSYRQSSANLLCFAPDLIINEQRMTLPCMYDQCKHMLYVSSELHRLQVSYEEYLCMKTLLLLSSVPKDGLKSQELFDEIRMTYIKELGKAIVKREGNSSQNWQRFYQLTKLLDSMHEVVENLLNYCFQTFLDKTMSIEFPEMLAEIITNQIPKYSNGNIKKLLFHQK
row,Structure (SMILES),Potency
1,C=C1c2cccc(O)c2C(O)=C2C(=O)[C@@]3(O)C(O)=C(C(N)=O)C(=O)[C@@H](N(C)C)[C@@H]3[C@@H](O)[C@H]12,> 20.6 µM (inactive)
2,COc1ccc(CCN(C)CCCOc2ccc(S(=O)(=O)c3[nH]c4ccccc4c3C(C)C)cc2)cc1OC,> 46 µM (inactive)
3,NS(=O)(=O)c1cc(Cl)c(Cl)c(S(N)(=O)=O)c1,> 20.6 µM (inactive)
4,CCCCC[C@H](O)C=C[C@H]1[C@H](O)CC(=O)[C@H]1CCCCCCC(=O)O,> 46 µM (inactive)
5,Cc1cc(NC(=O)Nc2ccc(N(C)C)cc2)c2cc(F)cc(F)c2n1,> 46 µM (inactive)
6,CN(C)c1ccccc1CN1CCCN(Cc2ccccc2N(C)C)C1c1ccncc1,> 9.22 µM (inactive)
7,CC1C(=O)OC2C(O)C34C5CC(C(C)(C)C)C36C(OC(=O)C6O)OC4(C(=O)O5)C12O (stereo unspecified),> 46 µM (inactive)
8,O=c1cc(-c2ccc(O)c(O)c2)oc2cc(O)cc(O)c12,> 20.6 µM (inactive) and > 46 µM (inactive)
9,Cc1ccc(NC(=O)c2cccc(N(C)C)c2)cc1NC(=O)c1ccc(O)cc1,> 46 µM (inactive)
10,COc1nccc(-c2c(-c3ccc(F)cc3)ncn2C2CCC(O)CC2)n1 (stereo unspecified),> 46 µM (inactive)
11,NC(=O)c1nnn(Cc2cc(Cl)c(C(=O)c3ccc(Cl)cc3)c(Cl)c2)c1N,> 9.22 µM (inactive)
12,CN(C)CCN(Cc1ccc(Cl)cc1)c1ccccn1,> 20.6 µM (inactive)
13,O=S(=O)(O)c1ccc2cc(N=Nc3cc(S(=O)(=O)O)c4cccnc4c3O)ccc2c1,> 9.22 µM (inactive)
14,CN1CCN2c3ncccc3Cc3ccccc3C2C1 (stereo unspecified),> 46 µM (inactive)
15,CCCCC(C=O)NC(=O)C(CC(C)C)NC(=O)OCc1ccccc1 (stereo unspecified),> 46 µM (inactive)
16,Cc1cc2nc3c(=O)[nH]c(=O)nc-3n(CC(O)C(O)C(O)CO)c2cc1C (stereo unspecified),> 20.6 µM (inactive) and > 46 µM (inactive)
17,CN[C@H]1[C@@H](O[C@@H]2[C@H](O[C@@H]3[C@@H](O)[C@@H](O)[C@@H](N=C(N)N)[C@@H](O)[C@@H]3N=C(N)N)O[C@H](C)[C@@]2(O)C=O)O[C@@H](CO)[C@@H](O)[C@H]1O,> 20.6 µM (inactive)
18,CCC(=C(CC)c1ccc(O)cc1)c1ccc(O)cc1,> 20.6 µM (inactive)
19,Clc1ccc(COC(Cn2ccnc2)c2ccc(Cl)cc2Cl)c(Cl)c1 (stereo unspecified),> 20.6 µM (inactive)

# Biological target: Mitogen-activated protein kinase 10 (Mus musculus) (UniProt Q61831)
# Assay: JNK3 AlphaScreen Assay (AID 530; active = well fitted curve in either direction with a large enough effect, not every such curve was filed as active;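 note: kinase came from lysate of stimulated human HepG2 cells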; note: potency is the fitted concentration of half-maximal effect)
# Conditions: JNK3 lysate, c-Jun phosphorylation; series mostly up to 25.6 µM
# How it was run: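 Inhibitors reduce antibody binding to phosphorylated biotin-cJun, lowering AlphaScreen luminescence. Lysates from HepG2 cells pre-activated by IL-1beta plus TNF-alpha supplied JNK3; compounds were titrated.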
row,Structure (SMILES),Potency
1,C=C1c2cccc(O)c2C(O)=C2C(=O)[C@@]3(O)C(O)=C(C(N)=O)C(=O)[C@@H](N(C)C)[C@@H]3[C@@H](O)[C@H]12,inactive
2,NS(=O)(=O)c1cc(Cl)c(Cl)c(S(N)(=O)=O)c1,inactive
3,CCCCC[C@H](O)C=C[C@H]1[C@H](O)CC(=O)[C@H]1CCCCCCC(=O)O,inactive
4,CN(C)c1ccccc1CN1CCCN(Cc2ccccc2N(C)C)C1c1ccncc1,inactive
5,CC1C(=O)OC2C(O)C34C5CC(C(C)(C)C)C36C(OC(=O)C6O)OC4(C(=O)O5)C12O (stereo unspecified),inactive
6,O=c1cc(-c2ccc(O)c(O)c2)oc2cc(O)cc(O)c12,6.31 µM (active)
7,Cc1ccc(NC(=O)c2cccc(N(C)C)c2)cc1NC(=O)c1ccc(O)cc1,inactive
8,NC(=O)c1nnn(Cc2cc(Cl)c(C(=O)c3ccc(Cl)cc3)c(Cl)c2)c1N,inactive
9,CN(C)CCN(Cc1ccc(Cl)cc1)c1ccccn1,inactive
10,O=S(=O)(O)c1ccc2cc(N=Nc3cc(S(=O)(=O)O)c4cccnc4c3O)ccc2c1,inactive
11,CN1CCN2c3ncccc3Cc3ccccc3C2C1 (stereo unspecified),inactive
12,CCCCC(C=O)NC(=O)C(CC(C)C)NC(=O)OCc1ccccc1 (stereo unspecified),inactive
13,NCC1CCC(C(=O)O)CC1 (stereo unspecified),inactive
14,Cc1cc2nc3c(=O)[nH]c(=O)nc-3n(CC(O)C(O)C(O)CO)c2cc1C (stereo unspecified),inactive
15,CN[C@H]1[C@@H](O[C@@H]2[C@H](O[C@@H]3[C@@H](O)[C@@H](O)[C@@H](N=C(N)N)[C@@H](O)[C@@H]3N=C(N)N)O[C@H](C)[C@@]2(O)C=O)O[C@@H](CO)[C@@H](O)[C@H]1O,inactive
16,CCC(=C(CC)c1ccc(O)cc1)c1ccc(O)cc1,inactive
17,Clc1ccc(COC(Cn2ccnc2)c2ccc(Cl)cc2Cl)c(Cl)c1 (stereo unspecified),inactive

# Biological target: 3',5'-cyclic-AMP phosphodiesterase 4B (Homo sapiens) (UniProt Q07343)
# Assay: qHTS Assay for Inhibitors of PDE-IV (AID 607; active = well fitted activation curve with a large enough effect in the main read-out, with a control signal flat, not every such curve was filed as active)
# Conditions: HEK293 ACTOne CNG channel cells, membrane potential fluorescence; series mostly up to 22.9 µM
# How it was run: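 Cell-based read-out of cAMP via a modified cyclic nucleotide-gated channel and membrane potential dye (535/590 nm) in HEK293 cells expressing PDE4 endogenously. Compounds tested up to 22.9 uM final; 100 uM RO 20-1724 reference.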
# Sequence of 3',5'-cyclic-AMP phosphodiesterase 4B (Homo sapiens) (Q07343 whole entry, looked up): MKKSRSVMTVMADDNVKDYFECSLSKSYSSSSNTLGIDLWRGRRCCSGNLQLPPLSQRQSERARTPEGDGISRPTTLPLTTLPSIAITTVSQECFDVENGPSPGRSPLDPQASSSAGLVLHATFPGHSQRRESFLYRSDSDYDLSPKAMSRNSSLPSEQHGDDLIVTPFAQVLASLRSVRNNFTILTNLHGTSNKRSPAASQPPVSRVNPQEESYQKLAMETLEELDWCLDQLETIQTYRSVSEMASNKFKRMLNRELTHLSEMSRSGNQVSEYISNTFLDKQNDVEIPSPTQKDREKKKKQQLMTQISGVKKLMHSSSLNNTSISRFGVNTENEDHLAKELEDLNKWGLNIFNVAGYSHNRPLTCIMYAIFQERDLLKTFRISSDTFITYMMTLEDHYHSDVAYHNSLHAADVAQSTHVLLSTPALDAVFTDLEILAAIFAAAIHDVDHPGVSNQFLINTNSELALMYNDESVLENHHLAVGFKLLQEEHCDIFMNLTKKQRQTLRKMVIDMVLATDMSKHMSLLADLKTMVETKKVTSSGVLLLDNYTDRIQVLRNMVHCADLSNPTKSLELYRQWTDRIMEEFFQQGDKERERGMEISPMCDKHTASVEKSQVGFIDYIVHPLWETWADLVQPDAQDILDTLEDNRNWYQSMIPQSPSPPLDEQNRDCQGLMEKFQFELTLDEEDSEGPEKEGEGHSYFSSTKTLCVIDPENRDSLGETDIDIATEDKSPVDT
row,Structure (SMILES),outcome
1,C=C1c2cccc(O)c2C(O)=C2C(=O)[C@@]3(O)C(O)=C(C(N)=O)C(=O)[C@@H](N(C)C)[C@@H]3[C@@H](O)[C@H]12,inactive
2,COc1ccc(CCN(C)CCCOc2ccc(S(=O)(=O)c3[nH]c4ccccc4c3C(C)C)cc2)cc1OC,inactive
3,NS(=O)(=O)c1cc(Cl)c(Cl)c(S(N)(=O)=O)c1,inactive
4,CN(C)c1ccccc1CN1CCCN(Cc2ccccc2N(C)C)C1c1ccncc1,inactive
5,CC1C(=O)OC2C(O)C34C5CC(C(C)(C)C)C36C(OC(=O)C6O)OC4(C(=O)O5)C12O (stereo unspecified),inactive
6,O=c1cc(-c2ccc(O)c(O)c2)oc2cc(O)cc(O)c12,inactive
7,Cc1ccc(NC(=O)c2cccc(N(C)C)c2)cc1NC(=O)c1ccc(O)cc1,inactive
8,COc1nccc(-c2c(-c3ccc(F)cc3)ncn2C2CCC(O)CC2)n1 (stereo unspecified),inactive
9,NC(=O)c1nnn(Cc2cc(Cl)c(C(=O)c3ccc(Cl)cc3)c(Cl)c2)c1N,inactive
10,O=S(=O)(O)c1ccc2cc(N=Nc3cc(S(=O)(=O)O)c4cccnc4c3O)ccc2c1,inactive
11,CCCCC(C=O)NC(=O)C(CC(C)C)NC(=O)OCc1ccccc1 (stereo unspecified),inactive
12,NCC1CCC(C(=O)O)CC1 (stereo unspecified),inactive
13,Cc1cc2nc3c(=O)[nH]c(=O)nc-3n(CC(O)C(O)C(O)CO)c2cc1C (stereo unspecified),inactive
14,CN[C@H]1[C@@H](O[C@@H]2[C@H](O[C@@H]3[C@@H](O)[C@@H](O)[C@@H](N=C(N)N)[C@@H](O)[C@@H]3N=C(N)N)O[C@H](C)[C@@]2(O)C=O)O[C@@H](CO)[C@@H](O)[C@H]1O,inactive
15,CCC(=C(CC)c1ccc(O)cc1)c1ccc(O)cc1,inactive

# Source: PubChem BioAssay (NCATS)
